± gives the standard deviation of the averaged measurements. In all, about 1,900 compounds were measured (“CD40L-induced NF-kB luciferase activity, plate-corrected, relative to DMSO (0) and IKK inhibitor VII (-100) controls”: median about 0.032, lowest 2% from about -26 on). Many of the other results were omitted from the sample, so the lowest values are more common in it than they were.

The results in this text go back to the supplement of paper PMC3656093.

The test system of this assay is BL2-NFkB-Luc. The experiment in a line: CD40L-induced NF-kB luciferase activity, plate-corrected, relative to DMSO (0) and IKK inhibitor VII (-100) controls (% normalized activity); higher = more NF-kB reporter activity (less inhibition). As to conditions: 9.4 µM; stimulus: tCD40L 64 ng/ml; 4.5 h. How it is done: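 BL2 B cells with a stable NF-kB response-element luciferase reporter (BL2-NFkB-Luc), 384-well. Cells were pre-incubated with compound at 9.4 uM for 1 h at 37 C, then stimulated with 64 ng/ml trimerized CD40L for 4.5 h; luciferase was read with Steady-Glo. Signal was normalised per plate in Genedata (median DMSO neutral control = 0, median IKK inhibitor VII at 50 uM = -100) with Assay Median plate-pattern correction; duplicate plates.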
Turning to `COc1cc2nc(-c3ccccc3)nc(N3CCCC3)c2cc1OC`, the “CD40L-induced NF-kB luciferase activity” value was 14.1 ± 1.1.

Consider `O=C(/C=C/c1ccc2c(c1)OCCCO2)c1ccc2ccccc2c1O`, for which the “CD40L-induced NF-kB luciferase activity” value was determined as 44.2 ± 0.67.

As for `Cc1ccccc1C(=O)Oc1ccc(Sc2ccc(O)cc2)cc1`, the “CD40L-induced NF-kB luciferase activity” value is 2.2 ± 3.6.

As to `CC(C)CC(=O)OC1C(N2CCOCC2)c2c(ccc(/C=C/C(=O)N3CCOCC3)c2O)OC1(C)C` (centres undefined), the “CD40L-induced NF-kB luciferase activity” value came to -1.24 ± 1.2.

Regarding `O=C(Nc1ccc(N2CCOCC2)cc1)c1ccc(-c2ccccc2[N+](=O)[O-])o1`, the “CD40L-induced NF-kB luciferase activity” value was 17.3 ± 0.45.

For `CCOC(=O)c1cccc(C(=O)OCC)n1`, the “CD40L-induced NF-kB luciferase activity” value is -2.95 ± 2.1.

For `CCCCCCCC(=O)OCC(=O)[C@@]1(O)CC[C@H]2[C@@H]3CCC4=CC(=O)CC[C@]4(C)[C@H]3[C@@H](O)C[C@@]21C`, the “CD40L-induced NF-kB luciferase activity” value is -24.2 ± 1.8.

With `CCC(=O)c1ccc(OCc2ccc(C(=O)OC)cc2)cc1`, the “CD40L-induced NF-kB luciferase activity” value was 47.3 ± 2.2.

For the compound `C[C@@H]1C[C@H]2[C@@H]3CCC4=CC(=O)C=C[C@]4(C)[C@@]3(F)[C@@H](O)C[C@]2(C)[C@H]1C(=O)CO`, the “CD40L-induced NF-kB luciferase activity” value was -31.39 ± 0.23.

Turning to `COC(=O)CCC(=O)CN`, the “CD40L-induced NF-kB luciferase activity” value is -0.0616 ± 1.1.

Regarding `Cc1ccc(OCc2nc(-c3cccnc3)no2)cc1C`, the “CD40L-induced NF-kB luciferase activity” value was 34.5 ± 7.5.

On to `COc1ccc2[nH]c(=O)c3c(c2c1)OC(C)(C)C=C3`, for which the “CD40L-induced NF-kB luciferase activity” value is -32.8 ± 0.38.

`C[C@@H]1C[C@H]2[C@@H]3C[C@H](F)C4=CC(=O)C=C[C@]4(C)[C@@]3(F)[C@@H](O)C[C@]2(C)[C@@]1(O)C(=O)COC(=O)C(C)(C)C`: the “CD40L-induced NF-kB luciferase activity” value was -29.5 ± 1.7.

Regarding `CCCC1O[C@@H]2C[C@H]3[C@@H]4CCC5=CC(=O)C=C[C@]5(C)[C@H]4[C@@H](O)C[C@]3(C)[C@]2(C(=O)CO)O1` (some centres undefined), the “CD40L-induced NF-kB luciferase activity” value was -26 ± 0.65.

Consider `CC(=O)OCC(=O)[C@@]12OC3(CCCC3)O[C@@H]1C[C@H]1[C@@H]3CCC4=CC(=O)C=C[C@]4(C)[C@@]3(F)[C@@H](O)C[C@@]12C`, for which the “CD40L-induced NF-kB luciferase activity” value was -20.2 ± 1.1.

With `COC(=O)c1[nH]c2ccc(C)cc2c1NC(=O)CN1CCc2cc(OC)c(OC)cc2C1`, the “CD40L-induced NF-kB luciferase activity” value was determined as -5.22 ± 6.4.

Turning to `COc1ccccc1N1C(=O)C2CC(C)=C(C)CC2C1=O` (centres undefined), the “CD40L-induced NF-kB luciferase activity” value is -4.81 ± 2.4.

For the compound `O=S(=O)(CCc1nc2ccccc2[nH]1)c1ccc(Cl)cc1`, the “CD40L-induced NF-kB luciferase activity” value is -12.2 ± 1.3.

For the compound `Cc1cccc(Nc2ncccc2C(=O)O)c1C`, the “CD40L-induced NF-kB luciferase activity” value was -3.873 ± 0.016.

For `CC(=O)OCC(=O)[C@@]1(O)CC[C@H]2[C@@H]3CCC4=CC(=O)CC[C@]4(C)[C@H]3[C@@H](O)C[C@@]21C`, the “CD40L-induced NF-kB luciferase activity” value is -31.1 ± 6.7.

In the case of `CN(C)CCOc1ccccc1Cc1ccccc1`, the “CD40L-induced NF-kB luciferase activity” value was 0.196 ± 5.

`O=C(CCCN1C(=O)/C(=C\c2cccs2)SC1=S)Nc1ccccn1`: the “CD40L-induced NF-kB luciferase activity” value worked out at -2.54 ± 1.1.

Consider `COc1ccc2c3c([nH]c2c1)C1(NCC3)C(=O)Nc2ccccc21` (centres undefined), for which the “CD40L-induced NF-kB luciferase activity” value worked out at 5.33 ± 6.5.

Take `Cc1c(OCC(=O)NC(Cc2c[nH]c3ccc(O)cc23)C(=O)O)ccc2c3c(c(=O)oc12)CCC3` (centres undefined): the “CD40L-induced NF-kB luciferase activity” value is 2.12 ± 6.2.

Take `CCCC(=O)O[C@]1(C(=O)COC(C)=O)CC[C@H]2[C@@H]3C[C@H](F)C4=CC(=O)C=C[C@]4(C)[C@@]3(F)[C@@H](O)C[C@@]21C`: the “CD40L-induced NF-kB luciferase activity” value was -17.6 ± 1.6.

Turning to `Cn1nc(-c2ccc(Cl)cc2)nc2c(=O)n(C)c(=O)nc1-2`, the “CD40L-induced NF-kB luciferase activity” value is -95.22 ± 0.55.

For the compound `O=C1C=CC(=O)C(C2=C3C(=O)N(CCc4ccccc4)CC(=O)N3CCC2)=C1`, the “CD40L-induced NF-kB luciferase activity” value was -42.7 ± 2.4.

In the case of `CCc1cc(=O)oc2cc(OCc3nn[nH]n3)ccc12`, the “CD40L-induced NF-kB luciferase activity” value was found to be -0.362 ± 2.4.

Turning to `O=C(Nc1ccc(C(=O)NC2CCCCC2)cc1)c1cccnc1`, the “CD40L-induced NF-kB luciferase activity” value came to 0.625 ± 0.58.

As for `Cc1ccc2c(c1)c(=O)c1c3n2CCN(C(=O)CCl)C3CC1` (centres undefined), the “CD40L-induced NF-kB luciferase activity” value came to -2.91 ± 2.5.

Regarding `CCc1cc2c(=O)c(-c3nc4ccccc4n3C)coc2c(CN2CCN(C)CC2)c1O`, the “CD40L-induced NF-kB luciferase activity” value was -3.98 ± 2.5.

`CCCC(=O)O[C@]1(C(=O)CCl)[C@@H](C)C[C@H]2[C@@H]3CCC4=CC(=O)C=C[C@]4(C)[C@@]3(F)C(=O)C[C@@]21C`: the “CD40L-induced NF-kB luciferase activity” value is -27.9 ± 3.7.

With `O=C(NC(=S)N1CCCCC1)c1cccnc1`, the “CD40L-induced NF-kB luciferase activity” value was -3.04 ± 2.8.

On to `CCOC(=O)C(=Cc1ccccc1OC)C(=O)OCC`, for which the “CD40L-induced NF-kB luciferase activity” value is -29 ± 6.1.

With `O=C(/C=C/c1ccco1)N1CCN(c2ccccc2)CC1`, the “CD40L-induced NF-kB luciferase activity” value was 6.71 ± 0.18.

As to `c1ccc(Cn2nnc3cnccc32)cc1`, the “CD40L-induced NF-kB luciferase activity” value was 3.11 ± 1.1.

For the compound `CC(=O)Oc1ccc(C2OC(=O)c3ccccc3N2C(C)=O)cc1` (centres undefined), the “CD40L-induced NF-kB luciferase activity” value was -32.9 ± 1.

`CCOc1cc(C)cc2oc(=O)cc(-c3ccccc3)c12`: the “CD40L-induced NF-kB luciferase activity” value was 3.93 ± 4.9.

For the compound `CC(=O)OCC(=O)C1=CCC2C3CCC4=CC(=O)C=CC4(C)C3(F)C(OC(C)=O)CC12C` (centres undefined), the “CD40L-induced NF-kB luciferase activity” value was -4.87 ± 4.6.

`CCn1c(=N)c(C(=O)NC)cc2c(=O)n3cccc(C)c3nc21`: the “CD40L-induced NF-kB luciferase activity” value is 0.825 ± 8.5.

Consider `CCOc1ccc2[nH]c3c(=O)n(CCc4ccc(OC)cc4)cnc3c2c1`, for which the “CD40L-induced NF-kB luciferase activity” value was -2.8 ± 3.9.

As to `COc1cccc(NC(=O)C2CC(=O)OC23CCOC(C)(C)C3)c1` (centres undefined), the “CD40L-induced NF-kB luciferase activity” value was 4.32 ± 4.7.

For the compound `O=C(O)c1ccc(C(=O)C(=O)c2ccccc2)cc1`, the “CD40L-induced NF-kB luciferase activity” value came out at -6.47 ± 15.

In the case of `C[C@@H]1C[C@H]2[C@@H]3CCC4=CC(=O)C=C[C@]4(C)[C@@]3(F)[C@@H](O)C[C@]2(C)[C@@]1(O)C(=O)COP(=O)(O)O`, the “CD40L-induced NF-kB luciferase activity” value is -2.27 ± 0.67.

Regarding `C[C@]12C[C@H](O)[C@H]3[C@@H](CCC4=CC(=O)CC[C@@]43C)[C@@H]1CC[C@@H]2C(=O)CO`, the “CD40L-induced NF-kB luciferase activity” value was -19.6 ± 8.2.

Turning to `Cc1ccccc1NC(=O)c1c(C)cc(=O)oc1C`, the “CD40L-induced NF-kB luciferase activity” value was -17.1 ± 22.

On to `COc1ccc2oc(C)c(C(N)=O)c2c1`, for which the “CD40L-induced NF-kB luciferase activity” value came to 5.21 ± 2.3.

With `Cc1ccc(C=NNc2nc(C(C)(C)C)cs2)o1`, the “CD40L-induced NF-kB luciferase activity” value is 37 ± 13.

On to `CC(=O)[C@@]1(O)CC[C@H]2[C@@H]3C[C@H](C)C4=CC(=O)CC[C@]4(C)[C@H]3CC[C@@]21C`, for which the “CD40L-induced NF-kB luciferase activity” value was -15.7 ± 2.4.
